Screens deposited in PubChem BioAssay by The Scripps Research Institute Molecular Screening Center.
Rows were chosen to be rich in hits. Some 2.1% of all compounds tested hit in one or more screens of this group.
TLR4 MyD88 blk: TLR4-MyD88 interaction inhibition; O00206; Cell-based TLR4-MyD88 binding inhibition assay; inhibition, % at 10 µM; 16,000 compounds, 0.06% hits; AID 811; in the data active = inhibition above about 45%
rat GALR2 ag: GALR2 (rat) receptor agonism; cell-based GALR2 agonist screen; activation, % at 10 µM; 16,000 compounds, 0.5% hits; AID 833; in the data active = activation above about 15%
S1P1 ag: activates the human S1P1 receptor. S1P1 agonist cell-based reporter assay. 16,000 compounds, 1.5% hits. AID 1044. activation, % at 4.5 µM; in the data active = activation above about 80%
OPRK1 antag MB: blocks the human kappa opioid receptor, Maybridge compounds; 16,000 compounds, 0.4% hits; P41145; inhibition, % at 9 µM; OPRK1 cells, antagonist mode, fluorescence readout; in the data active = inhibition above about 50%
Active calls of the source: *; . = not tested or not shown.

SMILES | TLR4 MyD88 blk | rat GALR2 ag | S1P1 ag | OPRK1 antag MB
N#Cc1c(Cl)c(Cl)c(Cl)c(Cl)c1C#N | -21.5 | -15.7 | 110.2* | 28.2
Cc1nc(C)c(-c2nnc(-c3ccc(C(F)(F)F)cc3)o2)s1 | 2.7 | -5.7 | 88.3* | -0.7
COc1ccc(C(=O)NNc2c([N+](=O)[O-])cc(C(F)(F)F)cc2[N+](=O)[O-])cc1 | -7.0 | -3.7 | 61.3 | 16.2
N#Cc1c(Cl)cccc1I | 2.5 | -3.4 | 4.8 | 8.7
CC(CCC(C)OC(=O)c1ccccc1C(=O)O)OC(=O)c1ccccc1C(=O)O (stereo unspecified) | 2.4 | 0.1 | 10.7 | 59.7*
Cc1ccc(C)c(N=Cc2cc(Cl)cc(Cl)c2O)c1 | 5.3 | 15.7* | 10.0 | 10.6
CC1(C)CC(=O)c2c(SCCOC(=O)c3ccccc3Cl)sc(C#N)c2C1 | -17.5 | -5.0 | 97.3* | -14.0
Cc1cc(C(=O)Nc2c(-c3ccccc3)c(C(F)(F)F)nn2C)no1 | -11.9 | -6.2 | -0.8 | 12.9
COc1ccc(SCCc2nnc(-c3ccccc3)o2)cc1 | -0.1 | -6.7 | 10.2 | 3.5
Cn1c2c(c(=O)n3ncnc13)CCCC2 | 9.9 | 0.9 | 91.5* | -2.2
COc1ccc(/C(N)=N/OC(=O)c2ccccc2)cc1OC1CCCC1 | 2.9 | -6.3 | 101.9* | 14.9
O=C(NC(=O)N1CCOCC1)c1ccc([N+](=O)[O-])s1 | 14.0 | 2.0 | 89.0* | 2.9
Cc1noc(C)c1C(=O)Oc1ccc([N+](=O)[O-])cc1 | -10.7 | -6.8 | 6.1 | 5.3
c1ccc(N2CC3CCc4ccccc4C3=N2)cc1 (stereo unspecified) | . | 23.0* | -38.8 | -53.5
CCOC(=O)c1ccc(-n2c(CC)nc3c(C)csc3c2=O)cc1 | -4.3 | -3.9 | -10.1 | 9.0
CSC(=NCc1sccc1CSc1ccc(Cl)cc1)NC#N | -0.6 | -5.2 | 96.7* | -20.6
O=C(c1cc2ccccc2s1)N1CCN(C(c2ccccc2)c2ccccc2)CC1 | -1.0 | -1.3 | 83.0* | -19.0
CCCCCCCCCCCC1=NCCN1CCO | 3.6 | -3.5 | 16.7 | 5.1
O=C1NCCN1CCNS(=O)(=O)c1ccc(S(=O)(=O)c2ccccc2)s1 | 16.5 | 5.0 | 83.5* | -0.2
CCOC(=O)/C(C#N)=C/Nc1cccnc1Oc1ccc(C)c2c1CCC2 | -9.3 | 27.3* | -6.2 | -26.2
CC(=O)c1ccc(Cl)c(NC(=O)NS(=O)(=O)c2ccc(C)cc2)c1 | -3.1 | -4.9 | 5.6 | -69.7
N#CC(C#N)=NNc1ccc2c(c1)OCCO2 | 7.4 | -12.3 | 94.1* | 1.4
COC(=O)/C=C1/NCCNC1=O | 6.2 | -7.4 | -8.2 | -3.4
CCN(c1ccccc1)S(=O)(=O)c1cc([N+](=O)[O-])ccc1N | 0.7 | -7.2 | 99.8* | 12.5
Cc1noc(NC(=O)NC(=O)c2cc(F)c(N(C)C)c(F)c2)c1C | 10.2 | 35.7* | 19.1 | 0.3
SMILES | TLR4 MyD88 blk | rat GALR2 ag | S1P1 ag | OPRK1 antag MB
O=C(NNC(=O)c1cccs1)c1ccc2nonc2c1 | -2.7 | -5.2 | -3.7 | -19.7
COc1cccc(-c2c3c([nH]c(=O)c2C#N)CCc2cc(OC)ccc2-3)c1 | 3.3 | 52.7* | -7.3 | -171.2
CCCS(=O)(=O)/C(C#N)=N/Nc1cc(C(F)(F)F)cc(C(F)(F)F)c1 | 4.3 | -8.1 | 117.5* | 33.9
COc1ccc(-c2[nH]c(=S)[nH]c(=O)c2C#N)cc1OC | -4.7 | -6.0 | -9.2 | 0.3
COc1cc(N=Cc2cc(OC)c(OC)c(OC)c2)c(OC)cc1Cl | 5.7 | -3.0 | -13.7 | -1.7
C=CCn1c(-c2cnn(-c3ccccc3)c2N)n[nH]c1=S | -1.6 | -6.7 | -12.8 | -1.0
CC(=O)Nc1cc(N=Cc2cc(Cl)cc(Cl)c2O)ccc1C | . | 5.3 | -7.5 | 29.8
Cn1c(SCc2cc(=O)[nH]c(=O)[nH]2)nnc1C(F)(F)F | 8.0 | -4.5 | -6.0 | 7.1
Cc1cc(C(=O)Nc2cc(S(=O)(=O)N(C)C)ccc2C)no1 | -7.6 | -5.4 | -16.4 | -9.1
Cn1ncc2ccccc2c1=O | -44.3 | 0.6 | -26.6 | 14.9
CC1(C)CCc2cc(/C=N/NC(=O)c3ccc(Cl)cc3)ccc2O1 | -3.1 | -8.0 | -7.4 | -9.9
COC(=O)CO/N=C/c1ccc(Cl)cc1Cl | 0.1 | -3.8 | 13.7 | 8.3
COc1ccc(C(=O)NC2CCS(=O)(=O)C2)cc1 (stereo unspecified) | 3.1 | -3.7 | -5.2 | 5.9
O=C(N/N=C/c1ccc(O)cc1)c1ccccc1CO | -0.8 | -1.3 | 15.6 | 4.9
O=c1c2ccccc2nc(-c2ccco2)n1Cc1ccccc1 | 16.5 | -1.1 | 91.5* | -9.1
Cc1cc(=O)c2ccccc2o1 | -4.1 | -4.9 | -0.2 | 3.5
